# Screening data deposited in PubChem BioAssay by several laboratories.
# TRPM1 prom inh = MITF TRPM1 promoter inhibition in SK-MEL-5 cells; inhibition, % at 12.5 µM; SK-MEL-5 TRPM1 promoter luciferase, 24 h; 330,000 compounds, 0.83% hits;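 active = mean inhibition across replicates of 60% or more, whatever share of single replicates reaches that level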
# CF NFkB inh = blocks PAF-induced NF-kB reporter in cystic fibrosis cells. AID 588850. inhibition, % at 5 µM. KKLEB NF-kB-GFP reporter, GFP fluorescence overnight. 360,000 compounds, 0.86% hits;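 active = at least 50% inhibition at 5 µM, scaled per plate between neutral and stimulator controls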;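 note: PAF is a Pseudomonas aeruginosa culture filtrate used as stimulus; plate controls were PAF-stimulated DMSO wells for no effect and unstimulated DMSO wells for full effect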
# KKLEB cytotox = CF airway cell cytotoxicity counter-screen | KKLEB CF airway cells viability, ATPlite luminescence, overnight; active compounds read low; cells stimulated with P. aeruginosa culture filtrate | activity change (cytotoxicity), % at 5 µM | 360,000 compounds, 0.36% hits | AID 602141;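 active = corrected activity change at or below -50% at 5 µM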
# HIF-2a inh = blocks HIF-2a reporter activity. 786-0 RCC cells HIF-2a reporter, luciferase luminescence, overnight. inhibition, % at 18.8 µM. 360,000 compounds, 0.72% hits. AID 624352;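 active = inhibition of the luminescence signal of 40% or more relative to plate controls, in a single-dose primary screen at 18.75 µM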
# Shn3 inh set2 = reduces Shn3 3'UTR luciferase signal in osteoblasts. Clone20 osteoblast Shn3 3'UTR firefly luciferase, 24 h. inhibition, % at 12.5 µM. 360,000 compounds, 0.52% hits;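 active = mean inhibition of at least 75% with every replicate also reaching 75%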;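 note: 0% = median of neutral control wells and 100% = pilot-screen positive control compound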
# Peg3 promoter = reduces Peg3 promoter-driven luciferase expression in HeLa; AID 588405; HeLa PEG-Prom luciferase reporter, luminescence, overnight; 360,000 compounds, 1.7% hits; inhibition, % at 20 µM;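 active = inhibition of at least 50% at 20 µM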
# An asterisk follows results filed as active; ? = inconclusive; . = no result given; ! = not active in a repeat. Sampled rows, rich in hits. Any-hit rate of the full collection: about 2.7%.
SMILES,TRPM1 prom inh,CF NFkB inh,KKLEB cytotox,HIF-2a inh,Shn3 inh set2,Peg3 promoter
O=C(NCCCn1ccnc1)C(=O)NCC1OCCCN1S(=O)(=O)c1ccccc1 (configuration not stated),-6.7,-0.4,-0.8,-9.1,90.0*,-10.6
CCCCCc1cc(=O)oc2c(C(CCN3CCCC3)c3ccc(N(C)C)cc3)c(OC)cc(OC)c12 (configuration not stated),78.7*,14.5,-26.7,14.7,-28.3,97.2*
CN(Cc1ccccc1)C(=O)c1cccc(NC(=O)Cc2ccc([N+](=O)[O-])cc2)c1,16.8,1.4,-4.2,0.1,88.0*,21.3
COc1ccc(Oc2ccc(/C=N/NC(=O)c3cccnc3)cc2[N+](=O)[O-])cc1,8.7,-14.2,-1.7,0.2,4.9,-15.4
COc1ccc(NC(=O)Nc2ccc3c(c2)C(=O)N([C@H](C)CO)C[C@H](C)[C@@H](CN(C)C(=O)Nc2c(C)noc2C)O3)cc1,-3.3,-6.6,13.0,4.6,-44.1,-3.7
COc1ccc(NS(=O)(=O)c2cccc(C(=O)N3CCC3)c2)cc1,6.8,17.9,2.8,7.7,4.0,11.0
CCc1ccc(CN(C)C(=O)CCc2nc3ccccc3n(-c3ccc(OC)cc3)c2=O)cc1,17.6,24.3,-8.3,16.5,26.7,57.0*
CC(=O)c1cnc(N(C)C)s1,4.1,7.4,-5.5,15.2,-5.1,6.8
CCOc1ccc2nc3cc(NCc4ccc(OC)cc4)ccc3c(N)c2c1,?,-22.1,-5.0,21.0,?,92.7*
CCOc1ccc(/C=N/NS(=O)(=O)c2ccc(C)cc2)cc1OC,-7.9,5.0,6.0,18.9,7.5,21.3
Oc1cc2c(cc1O)C(c1ccccc1)CNCC2 (configuration not stated),0.3,18.9,-58.5*,9.9,-16.2,-17.3
NC(N)=N/N=C/c1ccc(OCc2ccccc2)cc1,-1.5,-4.6,-12.1,-115.3,0.3,54.1*
CCOc1ccc(C(=O)OCCN(CC)CC)cc1,14.2,-13.2,-1.7,16.8,-19.7,5.5
COc1ccc(NC(=O)COc2ccc(Br)cc2)c(OC)c1,-20.5,13.4,6.2,-79.1,-9.5,-71.8
COc1ccc2nc(NN=C(C)c3ccccn3)cc(C)c2c1,77.1*,22.1,-19.9,-358.8,86.3*,-22.4
CN(C)c1ccnc2sc(C(=O)c3ccc(Br)cc3)c(N)c12,-63.4,-19.3,15.7,-200.0,-61.8,-199.1
O=C1C(O)=C(O)C(=O)c2ccccc21,36.9,15.5,-3.6,14.4,-0.9,27.4
CC(=O)[C@H]1CC[C@H]2[C@@H]3C[C@H](C)C4=CC(=O)CC[C@]4(C)[C@H]3[C@@H](O)C[C@]12C,-21.6,56.6*,19.8,16.7,34.8,-7.5
CCOc1ccc(-n2c(-c3ccccc3)c[n+]3c2CCCCC3)cc1,63.0*,-8.0,3.7,10.5,?,13.7
CC(C)Cn1c(C(C)C)nc([N+](=O)[O-])c1Sc1ccc(Cl)cn1,9.7,26.7,-12.3,16.2,-20.1,18.4
Cc1cc(Cl)ccc1C(O)c1ncc(-c2ccc(Cl)cc2)[nH]1 (configuration not stated),.,19.5,-7.1,19.0,70.2,16.5
CCOC(=O)c1c(CSC(=N)N)n(-c2ccc(Br)cc2)c2cc(Br)c(OC(C)=O)cc12,7.3,-9.8,16.0,4.0,-58.8,-0.6
COc1cc(CNCCc2ccc(S(N)(=O)=O)cc2)ccc1OCC(=O)NC1CCCCC1,-12.1,10.2,-0.8,18.1,1.8,-7.9
COc1cc(NC(=O)c2cnc(N)o2)cc(C(=O)Nc2cccc(C(F)(F)F)c2)c1,33.7,-1.3,0.9,-67.1,32.3,55.5*!
Cc1coc2c(C)c3oc(=O)cc(-c4ccccc4)c3cc12,11.8,-2.7,-6.5,5.9,-15.6,74.5*
Cc1ccccc1OCCC(=O)OCC(=O)Nc1ccc2[nH]c(=O)[nH]c2c1,-4.8,14.7,-17.9,11.7,-4.5,13.6
Cc1oc(-c2ccc(Cl)cc2)nc1CN1CCC(C(=O)N2CCc3ccccc3C2)CC1,22.4,28.5,-3.3,-32.4,46.0,79.4*
